Laboratory results taken from the supplement of paper PMC3334620.
Over roughly 33,000 sequences, “E-score (-0.5 to 0.5)” has its median near -0.036; the highest 2% begin near 0.37. This is one part of a sample in which the highest values are shown more often than they occur.

Each sequence was assayed against T1, Yer064c (UniProt P40041) (assay: PBM E-score (8-mer binding enrichment) (E-score (-0.5 to 0.5)); higher = stronger / more preferred TF binding). Conditions: protein concentration: 200 nM; construct: GST-full length.
T1 sequence: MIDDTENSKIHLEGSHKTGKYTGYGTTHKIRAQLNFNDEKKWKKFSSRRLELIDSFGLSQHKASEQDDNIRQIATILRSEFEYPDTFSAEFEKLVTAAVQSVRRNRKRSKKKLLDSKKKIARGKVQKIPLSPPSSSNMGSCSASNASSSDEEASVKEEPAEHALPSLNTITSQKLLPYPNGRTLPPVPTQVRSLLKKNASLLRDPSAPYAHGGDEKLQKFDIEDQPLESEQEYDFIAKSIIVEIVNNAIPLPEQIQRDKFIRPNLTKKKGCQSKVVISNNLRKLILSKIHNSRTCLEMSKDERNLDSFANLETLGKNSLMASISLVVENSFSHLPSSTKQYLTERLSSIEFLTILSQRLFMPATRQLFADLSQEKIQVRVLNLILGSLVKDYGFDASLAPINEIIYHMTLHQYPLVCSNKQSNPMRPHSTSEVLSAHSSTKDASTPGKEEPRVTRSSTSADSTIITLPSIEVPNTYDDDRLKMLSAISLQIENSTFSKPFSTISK
Protocol: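 Universal 'all 10-mer' protein binding microarrays (Agilent AMADID 015681) probed with GST-tagged S. cerevisiae TFs (full-length or DBD) made by in vitro transcription/translation (PURExpress), about 100-200 nM. Bound TF was detected with fluorescent anti-GST. Each ungapped 8-mer (which stands for itself and its reverse complement) is scored by the PBM enrichment score (E-score), a modified Wilcoxon-Mann-Whitney statistic from -0.5 to +0.5, computed with the Universal PBM Analysis Suite. Scale: above 0.35 generally sequence-specific binding.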

Point of comparison: AGACTAAG, “PBM E-score” value 0.383. Against it:
- CGTGACCC — lower, 0.0177
- CGTGACGC — lower, -0.00579
- CGTGACTC — higher, 0.481
- AGGGTACT — lower, -0.144
- TGATTCCA — higher, 0.398
- TGATTCAA — higher, 0.466
- AGATTCAA — lower, 0.314
- AGATTCCA — lower, 0.0276
- CGATTCCA — lower, -0.102
- GGATTCAA — lower, 0.18
- AGCGGAAG — lower, -0.191
- CTGCACCC — lower, -0.223
- TGACTGAA — higher, 0.432
- GGACTGAA — lower, 0.109
- CGACTGCA — lower, 0.253
- TGACTGCA — higher, 0.404
- AGACTGCA — lower, 0.201
- AGACTGAA — lower, 0.241
- ACTCCAAT — lower, 0.238
- CAGTCCCC — lower, -0.225
- CCGGTGAG — lower, 0.0747
- GCGGAGTA — lower, -0.0756
- CGACACTA — lower, -0.0389
- GTTTTGGA — lower, 0.197
- AAGCACTG — lower, 0.0399
- AAACACTG — lower, 0.0608
- AATCACTG — lower, 0.375
- AATCACTA — lower, 0.373
- CATCACTA — lower, 0.0474
- AATCACTC — higher, 0.385
- CATCACTC — lower, 0.0183
- GATCACTA — lower, 0.135
- CGGCGATC — lower, -0.0422
- GTCACCAC — lower, 0.29
- CATTCTAC — lower, -0.179
- CAAGATTA — lower, 0.199
- AGTCCAGG — lower, 0.0238
- AAGCCAGC — lower, -0.181
- GTTCAAGA — lower, 0.0547
- AACGCTCA — lower, -0.103
- TCTGGACA — lower, -0.266
- ACTTCGAA — lower, 0.166
- AACTATGC — lower, -0.153
- GACTATGA — higher, 0.435
- TACTATGA — lower, 0.318
- AACTATGA — lower, 0.237
- CACTATGC — lower, 0.0417
- GACTATGC — higher, 0.397
- ACGGCGAG — lower, 0.0206
- GCTCGCAC — lower, -0.24
- CTACTTTC — lower, 0.0258
- CGGCCGGC — lower, -0.134
- GTGGTGGA — lower, -0.14
- TTGGCCAA — lower, -0.142
- TGACTACA — higher, 0.476
- AGACTATC — lower, 0.35
- CGACTAAA — higher, 0.41
- AGACTACA — lower, 0.344
- CTACTAAA — lower, 0.00127
- AGACTAAC — higher, 0.413
- CGACTACA — lower, 0.351
- TGACTTAA — higher, 0.435
- GGACTTAA — lower, 0.188
- AGACTTAA — lower, 0.195
- AGACTAGC — lower, 0.251
- CCACTAAA — lower, -0.0544
- ACACTCTG — lower, -0.0556
- ACGCCACT — lower, -0.186
- GGAACTTA — lower, -0.0956
- CAGTAACA — lower, 0.0175
- TACATTGA — lower, 0.0284
- AGATGATA — lower, 0.0471
- AGTAAAGG — lower, 0.0771
- ATCCATTC — lower, 0.0758
- CTCAGATA — lower, 0.268
- GGGTTTCA — lower, -0.23
- ACCGGAGA — lower, -0.00273
- ATAGAACC — lower, 0.0363
- CGACTAAG — higher, 0.399
- AGACTATG — lower, 0.319
- AGACTACT — lower, 0.376
- TGACTAAA — higher, 0.484
- AGACTACG — lower, 0.322
- CCACTAAG — lower, 0.0593
- GGACTAAA — lower, 0.331
- AGACTACC — lower, 0.354
- TGGCTAAA — lower, 0.306
- CTACTAAG — lower, 0.0152
- AAACTAAG — lower, 0.175
- ACTATTCA — lower, 0.106
- AGTTGCCA — lower, -0.223
- ACGTTGAG — lower, 0.0564
- GAGTCTGC — lower, 0.312
- TTCAGCAA — lower, -0.00768
- AGTGATAT — lower, -0.134
- AACTGAAC — lower, -0.119
- AGACTAAT — higher, 0.389
- AAACTAAA — lower, 0.0515
- AGACTAGA — lower, 0.276
- AGACTAAA — higher, 0.398
- AAACTAAT — lower, 0.243
- CGACTATC — lower, 0.359
- CGACTATA — lower, 0.374
- ATACTAAT — lower, 0.174
- AGACTATA — lower, 0.35
- AACTGGCT — lower, -0.28
- CGGGTAAC — lower, -0.0478
- AAGCATAT — lower, 0.0236
- TATCATAA — lower, 0.0309
- AATCAGAG — lower, 0.269
- AATCATAA — higher, 0.418
- CATCATAG — lower, 0.25
- AATCAAAT — lower, 0.23
- CATCATAA — lower, 0.0722
- AATCATAC — higher, 0.451
- AATCATAT — higher, 0.428
- AATCATAG — higher, 0.433
- CATCATAC — lower, 0.215
- GATCATAC — lower, -0.0115
- AATGGCAC — lower, -0.231
- CCCTCCAA — lower, -0.12
- AATATAAA — lower, 0.0817
- ATGGCTTC — lower, 0.156
- GGGCGGCA — lower, -0.406
- CACACCCA — lower, 0.0764
- AAACGAGA — lower, 0.0214
- GAAAGAAA — lower, -0.0206
- CCTACGAA — lower, -0.211
- TACGCATA — lower, -0.0887
- AAGAAACG — lower, -0.028
- CTTTAGCA — lower, -0.154
- CGTATCGA — lower, -0.111
- TAGTCACA — higher, 0.478
- AAGTCACC — higher, 0.447
- AAGTCACA — higher, 0.414
- TGGTCACA — lower, 0.103
- AAGTCACG — higher, 0.433
- TCGTCACA — lower, -0.0543
- ACGTCACC — lower, -0.162
- ACGTCACG — lower, -0.289
- AAGTCAGG — lower, 0.341
- AGGTCACG — lower, -0.143
- ATGTCACG — lower, -0.123
- AGGTCACC — lower, 0.00721
- AAGACCAG — lower, -0.0791
- CCCGGCAA — lower, -0.166
- CTGCGGAC — lower, -0.0565
- AGGGGGTC — lower, -0.406
- CCCACATA — lower, 0.0317
- CCGTTCGA — lower, 0.0719
- ACGTCACT — lower, -0.0404
- AAGTCACT — higher, 0.399
- GAGTCACA — higher, 0.493
- GGGTCACA — lower, 0.00589
- AGGTCACT — lower, 0.0701
- GCGTCACA — lower, -0.13
- GAGGCCAC — lower, -0.319
- ACGGCCGC — lower, -0.0196
- AGGCAGTC — lower, 0.213
- CTTTGAGA — lower, 0.179
- TGAGCTAA — lower, 0.189
- GCTGTAGA — lower, -0.0534
- AGTTAGCG — lower, -0.0192
- CTTGTGAC — lower, 0.222
- ATTGGTCA — lower, 0.0959
- CATCCACC — lower, -0.0348
- CCTGGACA — lower, -0.127
- ATGATTTG — lower, 0.299
- ACGATTAC — lower, 0.185
- ATGATTAC — higher, 0.472
- ACGATTAG — lower, 0.152
- AAGATTAC — lower, 0.241
- ATGATTAG — higher, 0.438
